This is part of a sample that, as a whole, favours compounds with a hit. Of some 79,000 tested, about 15% had one in any assay. Values without a mark were called inactive. The source made the active and inactive calls. Rule as the data show it: active = growth inhibition above about 70%; inactive = the rest.
Assay: NCI Yeast Anticancer Drug Screen. Data for the mlh1 rad18 strain (AID 175)
Conditions: S. cerevisiae mlh1 rad18 strain growth inhibition; at 50.0 µM; stronger effect = higher value
Procedure, shortened: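 Vehicle-treated cultures served as the reference for growth inhibition in a yeast strain carrying DNA damage repair alterations exposed to each compound.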

Row | SMILES | growth inhibition
1 | COc1ccc2nc3cccc([N+](=O)[O-])c3c(NCCNCCN(C)C)c2c1 | 66.5%
2 | Cc1cccc(/C=N/NC(=S)NC2CCCCC2)n1 | 62.5%
3 | COC(=O)C(=O)c1c(-c2ccc(Cl)c(Cl)c2)[nH]c2[nH]n(-c3ccccc3)c(=O)c2c1=O | 94.5% (active)
4 | c1ccc([P+](CCN2Cc3ccccc3C2)(c2ccccc2)c2ccccc2)cc1 | 88.8% (active)
5 | Cc1cc(C)c2[s+]snc2c1 | 76% (active)
6 | CC(C)(Br)C(=O)/C=C/c1ccccc1 | 71.9% (active)
7 | Cc1ccc(S(=O)(=O)NC(=O)C2C(=O)CC3(CCCCC3)CC2=O)cc1 | -61.4%
8 | NC(=S)N1N=C2c3ccccc3CC[C@H]2[C@@H]1c1ccc(Cl)cc1 | 80.2% (active)
9 | O=[N+]([O-])/C=C/c1cc2ccc3ccccc3c2[nH]1 | 98% (active)
10 | O=C1C(=C2CCCC2)CCC1CN1CCCCC1 (stereo not given) | 63.5%
11 | OC(CC(O)(C(F)(F)F)C(F)(F)F)c1ccc(C(O)CC(O)(C(F)(F)F)C(F)(F)F)cc1 (stereo not given) | 99.3% (active)
12 | COc1cc2c(cc1OC)[C@@H](Nc1ccc(C#N)cc1)C1COC(=O)[C@@H]1C2c1cc(OC)c(O)c(OC)c1 (stereo not given in full) | 86.7% (active)
13 | O=c1cccccc1[O-].O=c1cccccc1[O-].O=c1cccccc1[O-].[Eu+3] | 89.8% (active)
14 | O=C1c2ccccc2C(=O)c2sc(Nc3ccccc3Cl)nc21 | 85.8% (active)
15 | NC(CCCCCCCCCCCCC(N)C(=O)c1ccccc1)C(=O)c1ccccc1 (stereo not given) | -10.4%
16 | CC1=C(C)C(=O)C2=C(OCCO2)C1=O | 26%
17 | c1ccc(-c2cc(C3CO3)c3ccccc3n2)cc1 (stereo not given) | 95.8% (active)
18 | S=C1C(=Nc2ccccc2)N(c2ccccc2)/C(=N\c2ccccn2)N1c1ccccc1 | 97.8% (active)

Row | SMILES | growth inhibition
19 | CCC(OC(C)=O)C1CC(C(C)C)CCC1C (stereo not given) | 27.6%
20 | CC(C)=CCc1c2c(c(O)c3c(=O)c(-c4ccc(O)c(O)c4)coc13)C=CC(C)(C)O2 | 85.1% (active)
21 | O=C(NC(N1CCN(c2cc3c(cc2F)c(=O)c(C(=O)O)cn3C2CC2)CC1)(C(F)(F)F)C(F)(F)F)c1ccccc1 | -1.3%
22 | Fc1cc(F)c(F)c(S)c1F | 74.5% (active)
23 | COc1ccc2cc3c4cc5c(cc4cc[n+]3cc2c1OC)OCO5 | 97% (active)
24 | CCCCCCCCNCCCCCCCC | 99.3% (active)
25 | Nc1cc(Cl)ccc1Nc1ccccc1 | 84% (active)
26 | O=C(/C(=C/c1ccc(O)cc1)c1ccccc1)c1ccccc1 | 84% (active)
27 | O=Cc1ccccc1C=O | 82% (active)
28 | C1=CCN([B-](c2ccccc2)[C+]2CCCCC2)C=C1 | 96.5% (active)
29 | CC/C(=C(\c1ccccc1)c1ccc(OCC[N+](C)(C)C)cc1)c1ccccc1 | 90.1% (active)
30 | O=S(=O)(c1cccc(C(F)(F)F)c1)N1c2ccccc2-n2cccc2C1c1cccnc1 (stereo not given) | 95.5% (active)
31 | Nc1ccc2c(c1)C(=O)c1c(F)cccc1-2 | 84.5% (active)
32 | CN(C)/C(=N/C(=S)Nc1ccccc1)SCc1ccccc1 | 97.7% (active)
33 | CCN(CC)C(=S)N/N=C(\C)c1ccccc1O | 92.2% (active)
34 | CC(C)OC(=O)NNc1cc(Cl)ccc1Cl | 75.2% (active)
35 | CC(C)CCC[C@@H](C)[C@H]1CC[C@H]2[C@@H]3CC[C@H]4C[C@H](N)CC[C@]4(C)[C@H]3CC[C@]12C | 39.9%
36 | O=C1c2ccccc2-c2ccc(N=Cc3ccccc3)cc21 | 56.5%

Assay: NCI Yeast Anticancer Drug Screen. Data for the rad18 strain (AID 177)
Conditions: S. cerevisiae rad18 mutant growth inhibition; at 1.2 µM; stronger effect = higher value
Procedure, shortened: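 Test articles were incubated with altered yeast defective in DNA damage repair. Results are given as inhibition of growth versus vehicle.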

Row | SMILES | growth inhibition [%]
37 | COc1ccc2nc3cccc([N+](=O)[O-])c3c(NCCNCCN(C)C)c2c1 | -5
38 | c1ccc([P+](CCN2Cc3ccccc3C2)(c2ccccc2)c2ccccc2)cc1 | 49
39 | Cc1ccc(S(=O)(=O)NC(=O)C2C(=O)CC3(CCCCC3)CC2=O)cc1 | -15
40 | NC(=S)N1N=C2c3ccccc3CC[C@H]2[C@@H]1c1ccc(Cl)cc1 | 1
41 | O=[N+]([O-])/C=C/c1cc2ccc3ccccc3c2[nH]1 | 61
42 | O=C1C(=C2CCCC2)CCC1CN1CCCCC1 (stereo not given) | 8
43 | OC(CC(O)(C(F)(F)F)C(F)(F)F)c1ccc(C(O)CC(O)(C(F)(F)F)C(F)(F)F)cc1 (stereo not given) | 40
44 | COc1cc2c(cc1OC)[C@@H](Nc1ccc(C#N)cc1)C1COC(=O)[C@@H]1C2c1cc(OC)c(O)c(OC)c1 (stereo not given in full) | -30
45 | NC(CCCCCCCCCCCCC(N)C(=O)c1ccccc1)C(=O)c1ccccc1 (stereo not given) | -6
46 | CC1=C(C)C(=O)C2=C(OCCO2)C1=O | -5
47 | c1ccc(-c2cc(C3CO3)c3ccccc3n2)cc1 (stereo not given) | 2
48 | S=C1C(=Nc2ccccc2)N(c2ccccc2)/C(=N\c2ccccn2)N1c1ccccc1 | -3
49 | CCC(OC(C)=O)C1CC(C(C)C)CCC1C (stereo not given) | 2
50 | CC(C)=CCc1c2c(c(O)c3c(=O)c(-c4ccc(O)c(O)c4)coc13)C=CC(C)(C)O2 | -24
51 | O=C(NC(N1CCN(c2cc3c(cc2F)c(=O)c(C(=O)O)cn3C2CC2)CC1)(C(F)(F)F)C(F)(F)F)c1ccccc1 | -3
52 | Fc1cc(F)c(F)c(S)c1F | -43
53 | COc1ccc2cc3c4cc5c(cc4cc[n+]3cc2c1OC)OCO5 | 8
54 | Nc1cc(Cl)ccc1Nc1ccccc1 | -15
55 | O=C(/C(=C/c1ccc(O)cc1)c1ccccc1)c1ccccc1 | -29
56 | O=Cc1ccccc1C=O | -4
57 | O=S(=O)(c1cccc(C(F)(F)F)c1)N1c2ccccc2-n2cccc2C1c1cccnc1 (stereo not given) | -7
58 | Nc1ccc2c(c1)C(=O)c1c(F)cccc1-2 | 1
59 | CN(C)/C(=N/C(=S)Nc1ccccc1)SCc1ccccc1 | -4
60 | O=C1c2ccccc2-c2ccc(N=Cc3ccccc3)cc21 | -10
